For experiment [1], the target named is Luciferin 4-monooxygenase (Photinus pyralis) (UniProt P08659). The experiment in a line: qHTS assay to identify small molecule inhibitors of firefly luciferase (AID 1224835). Further: nearly all actives have a fitted effect of over 25% in size. On activity change, negative = inhibition: series mostly up to about 120 µM. In outline: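 Biochemical qHTS: compounds run as interplate titrations against purified firefly enzyme, with D-luciferin and ATP each at its KM concentration. Light output recorded by CCD imaging.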
On the technique in general: qHTS replaces the single test concentration by a dilution series.

Experiment [2] can be described thus: qHTS assay to identify small molecule agonists of the constitutive androstane receptor (CAR) signaling pathway - cell viability counter screen (AID 1224836). Further: nearly all actives have a fitted effect of over 45% in size. On viability change, negative = cytotoxic: series mostly up to about 92 µM. In outline: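 Viability read-out: CellTiter-Fluor fluorescence after 23 h compound exposure at 37 C/5% CO2 in double-stable HepG2-CYP2B6-hCAR cells, with PK11195 present at 0.75 uM final; compounds tested in 15-point titration.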

Experiment [3] deals with Nuclear receptor subfamily 1 group I member 3 (Homo sapiens) (UniProt Q14994). The experiment in a line: qHTS assay to identify small molecule antagonists of the constitutive androstane receptor (CAR) signaling pathway (AID 1224838). Further: nearly all actives have a fitted effect of over 40% in size. In outline: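 Inhibition of CITCO-driven (50 nM final) CYP2B6 reporter expression is measured in HepG2 cells stably carrying hCAR. Fifteen compound concentrations are applied for 24 h at 37 C, followed by luciferase luminescence.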

Experiment [4] can be described thus: qHTS assay to identify small molecule antagonists of the estrogen related receptor signaling pathway with the pleiotropic PPARgamma coactivator (PGC) from Tox21 10K library - cell viability counter screen (AID 1224840; active means well fitted cell-killing curve with a large enough effect in the repeat runs, not every such curve was filed as active; further: nearly all actives have a fitted effect of over 40% in size). Summed up:
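Readout: fluorescence intensity from CellTiter-Fluor after 30 min at 37 C/5% CO2. Preceded by 17.5 h treatment of PGC/ERR cells with DMSO-dissolved compounds, added 6 h post-seeding.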

Experiment [5] concerns the target Thyrotropin receptor (Homo sapiens) (UniProt P16473). Kind of experiment: qHTS assay to identify small molecule agonists of the thyroid stimulating hormone receptor (TSHR) signaling pathway (AID 1224843; calls by dose curve; further: nearly all actives have a fitted effect of over 45% in size). Summed up:
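HEK293/TSHR, 800 cells/well; cpd 30 min RT; add cAMP-d2 + anti-cAMP-cryptate, 1 h RT; fluorescence read on plate reader. 15-pt titration, n=3.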

Experiment [6] can be described thus: qHTS assay to identify small molecule antagonists of the estrogen related receptor signaling pathway with the pleiotropic PPARgamma coactivator (PGC) from Tox21 10K library (AID 1224841; call rule not given here; further: actives are mostly falling curves and most rising ones were filed inactive; nearly all actives have a fitted effect of over 50% in size). Summed up: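 One-Glo luminescence, measured after half an hour at room temperature, quantified reporter output of PGC/ERR cells. These had been plated at 2,000 per well, incubated 6 h, dosed with compounds in DMSO, then kept 18 h at 37 C.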

Experiment [7] can be described thus: qHTS assay to identify small molecule agonists of the estrogen related receptor signaling pathway with the pleiotropic PPARgamma coactivator (PGC) from Tox21 10K library (AID 1224842). Further: nearly all actives have a fitted effect of over 15% in size. In outline: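 PGC/ERR reporter cell line, 2,000 cells per well, incubated 6 h at 37 C before 23 nL compound in DMSO was added. After 18 h at 37 C, One-Glo luminescence read following 30 min at room temperature.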

Experiment [8] can be described thus: qHTS assay to identify small molecule agonists of the hypoxia (HIF-1) signaling pathway - cell viability counter screen (AID 1224844; calls by dose curve; further: nearly all actives have a fitted effect of over 50% in size). Summed up:
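In this counter screen, HRE-bla ME-180 cell viability after 17 hrs of compound exposure at 37C was read by CellTiter-Glo luminescence, multiplexed with the beta-lactamase reporter measurement.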

Experiment [9] deals with Nuclear receptor subfamily 1 group I member 3 (Homo sapiens) (UniProt Q14994). The experiment in a line: qHTS assay to identify small molecule agonists of the constitutive androstane receptor (CAR) signaling pathway (AID 1224839). Further: nearly all actives have a fitted effect of over 15% in size. On activation: series mostly up to about 92 µM. In outline: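 Luminescence read-out (ONE-Glo, 30 min, room temperature) from double-stable HepG2-CYP2B6-hCAR cells exposed 24 h to 15-point compound series in presence of 0.75 uM PK11195 final.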

Experiment [10] can be described thus: qHTS assay to identify small molecule antagonists of the constitutive androstane receptor (CAR) signaling pathway - cell viability counter screen (AID 1224837). Further: nearly all actives have a fitted effect of over 45% in size. On activity change, negative = cytotoxicity: series mostly up to about 92 µM. In outline:
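CITCO at 50 nM final was added alongside compounds (15 concentrations) to double-stable hCAR/CYP2B6-2.2kb HepG2 cells. Following 23 hr at 37 C, cell viability was quantified by CellTiter-Fluor fluorescence intensity.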

Inconclusive results are not listed. Values without a mark were called inactive. Activity calls are given as the source filed them. Unless noted, the call rests on the fitted dose curve; in most records, active means well fitted curve in the direction sought with a large enough effect in the repeat runs; inconclusive means weak or mixed curves; inactive means no such curve, though single readings can be large; an effect the other way counts as inactive or inconclusive.
On the % scale 0 is the no-effect control and ±100 the full control effect; potency means the concentration at half of the fitted maximal effect.

Nuclear receptor subfamily 1 group I member 3 (Homo sapiens), sequence (Q14994 whole entry, looked up): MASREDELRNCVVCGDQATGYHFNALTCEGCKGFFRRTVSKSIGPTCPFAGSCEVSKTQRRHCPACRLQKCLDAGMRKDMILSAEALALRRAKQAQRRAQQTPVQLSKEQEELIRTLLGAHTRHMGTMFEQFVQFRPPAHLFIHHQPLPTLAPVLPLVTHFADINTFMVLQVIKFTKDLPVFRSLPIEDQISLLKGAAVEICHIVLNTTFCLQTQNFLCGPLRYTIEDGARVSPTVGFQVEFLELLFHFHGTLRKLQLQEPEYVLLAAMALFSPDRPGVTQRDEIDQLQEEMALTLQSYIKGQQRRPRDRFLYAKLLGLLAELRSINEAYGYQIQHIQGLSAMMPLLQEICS
Luciferin 4-monooxygenase (Photinus pyralis), sequence (P08659 whole entry, looked up): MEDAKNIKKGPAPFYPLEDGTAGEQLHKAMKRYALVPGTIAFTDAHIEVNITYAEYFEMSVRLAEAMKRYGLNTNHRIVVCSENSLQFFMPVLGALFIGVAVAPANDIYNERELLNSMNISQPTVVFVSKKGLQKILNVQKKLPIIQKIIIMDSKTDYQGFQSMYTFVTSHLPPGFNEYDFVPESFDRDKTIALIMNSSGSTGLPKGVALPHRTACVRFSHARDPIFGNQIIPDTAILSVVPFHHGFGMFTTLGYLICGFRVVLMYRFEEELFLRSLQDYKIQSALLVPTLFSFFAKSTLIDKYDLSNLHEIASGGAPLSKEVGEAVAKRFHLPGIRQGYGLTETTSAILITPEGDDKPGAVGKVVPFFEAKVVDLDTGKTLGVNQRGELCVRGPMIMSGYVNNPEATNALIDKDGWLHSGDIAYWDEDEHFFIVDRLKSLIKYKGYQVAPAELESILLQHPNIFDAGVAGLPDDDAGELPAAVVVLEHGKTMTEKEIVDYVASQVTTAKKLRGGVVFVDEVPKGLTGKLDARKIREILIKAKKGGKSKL
Thyrotropin receptor (Homo sapiens), sequence (P16473 whole entry, looked up): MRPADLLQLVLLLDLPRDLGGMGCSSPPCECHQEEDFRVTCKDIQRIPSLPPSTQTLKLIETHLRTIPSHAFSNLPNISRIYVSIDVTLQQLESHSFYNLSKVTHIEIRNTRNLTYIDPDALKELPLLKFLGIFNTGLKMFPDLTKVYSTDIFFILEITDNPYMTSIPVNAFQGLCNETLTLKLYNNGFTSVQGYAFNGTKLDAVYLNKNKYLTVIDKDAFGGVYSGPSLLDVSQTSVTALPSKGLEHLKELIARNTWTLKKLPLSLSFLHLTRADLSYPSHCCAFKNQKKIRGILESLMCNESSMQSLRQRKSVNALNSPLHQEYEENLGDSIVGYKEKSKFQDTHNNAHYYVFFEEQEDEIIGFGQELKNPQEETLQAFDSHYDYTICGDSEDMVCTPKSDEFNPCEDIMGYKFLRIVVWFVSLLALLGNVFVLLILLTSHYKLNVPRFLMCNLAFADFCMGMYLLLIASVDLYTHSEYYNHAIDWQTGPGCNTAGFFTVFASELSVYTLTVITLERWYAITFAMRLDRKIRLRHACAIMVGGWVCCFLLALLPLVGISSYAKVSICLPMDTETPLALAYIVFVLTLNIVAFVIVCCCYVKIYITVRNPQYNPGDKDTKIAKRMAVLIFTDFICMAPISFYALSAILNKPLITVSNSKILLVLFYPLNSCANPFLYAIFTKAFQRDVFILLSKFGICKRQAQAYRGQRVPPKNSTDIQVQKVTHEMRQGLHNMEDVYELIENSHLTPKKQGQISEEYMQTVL

On to `Cc1cccc(Br)c1`, for which the Potency entry in experiment [1], in experiment [2], in experiment [3], in [4] and in [5] was “inactive” in each case.

On to `C(=C/c1ccccc1)/c1ccccc1`, for which the Potency result in [1], in experiment [2], in experiment [3], in experiment [4] and in [5] was “inactive” each time.

Turning to `CCCCCCC(C)OC(=O)COc1nc(F)c(Cl)c(N)c1Cl` (stereo unspecified), the Potency result in experiment [1], in [2], in experiment [4], in experiment [6] and in experiment [7] was “inactive” throughout.

Consider `CC(CN(C)C)CN1c2ccccc2CCc2ccccc21` (stereo unspecified), for which the Potency entry in [1], in [2] and in experiment [4] was “inactive” each time.

`CC1CCCCN1CCCOC(=O)c1ccc(OC2CCCCC2)cc1` (stereo unspecified): the Potency result in experiment [1], in [2], in [4], in [7] and in [8] was “inactive” throughout. In addition, the Potency in experiment [5] is 26.6 µM (active).

In the case of `O=C1NC2CCCCN2C12CCN(CCCN1c3ccccc3CCc3ccc(Cl)cc31)CC2` (stereo unspecified), the Potency result in [1], in experiment [9] and in [7] was “inactive” each time.

For the compound `Cc1cc2c(C(C)C)c(O)c(O)c(C=O)c2c(O)c1-c1c(C)cc2c(C(C)C)c(O)c(O)c(C=O)c2c1O`, the Potency result in experiment [1], in experiment [9], in experiment [7] and in [5] was “inactive” each time. Also, the Potency is 26.6 µM (active) in experiment [4] and 11.9 µM (active) in experiment [6].

Regarding `CC=O`, the Potency entry in experiment [1] and in [9] was “inactive” throughout. The Potency in [3] is 36 µM (active); in [4], 25.5 µM (active).

On to `Cc1c(C)n(Cc2ccccc2)c2ccc(C(=O)OCCN(C)C)cc12`, for which the figures for the Potency in [1] and in experiment [9] were 27.5 µM (active) and 11.9 µM (active), respectively. The Potency entry in experiment [3], in experiment [4], in experiment [6], in experiment [5] and in experiment [8] was “inactive” each time.

As to `CCCCC(CC)COC(=O)c1ccc(O)cc1` (stereo unspecified), the Potency result in experiment [1], in experiment [2], in experiment [4] and in experiment [5] was “inactive” throughout. Moreover, the Potency in experiment [8] is 49 µM (active).

In the case of `CC1=CP(=O)(c2ccccc2)CC1` (stereo unspecified), the Potency result in experiment [1], in [2], in experiment [4], in experiment [6], in experiment [5] and in [8] was “inactive” throughout.

Consider `CCN(CC)CCCN(c1ccccc1)C1Cc2ccccc2C1`, for which the Potency result in [1], in experiment [10], in experiment [9] and in [4] was “inactive” each time. In experiment [8], the Potency was 23.9 µM (active).

With `CC(O)C#CC(C)O` (stereo unspecified), the Potency result in [1] was “inactive”. In addition, the figures for the Potency in [10] and in experiment [3] were 53.9 µM (active) and 48.1 µM (active), respectively.

In the case of `O=C(Nc1ccc(Cl)cc1)Nc1ccc(Cl)c(C(F)(F)F)c1`, the Potency was 34.7 µM (active) in experiment [1], 16.8 µM (active) in experiment [3], 5.31 µM (active) in experiment [6] and 26.8 µM (active) in [8]. Moreover, the Potency result in experiment [7] and in [5] was “inactive” each time.

For the compound `CCCCCCOc1ccc(O)cc1`, the Potency in experiment [1] was 35.6 µM (active); in experiment [9] it was 27.3 µM (active); in experiment [7], 13.7 µM (active); in experiment [8], 54.9 µM (active). Also, the Potency result in [3], in experiment [4], in experiment [6] and in experiment [5] was “inactive” in each case.

For the compound `CCC(C)c1cc([N+](=O)[O-])cc([N+](=O)[O-])c1OC(=O)OC(C)C` (stereo unspecified), the Potency result in [1], in experiment [7] and in experiment [5] was “inactive” throughout. Also, the Potency in experiment [10] was 61.1 µM (active); in experiment [4] it was 43.3 µM (active); in [6], 21.7 µM (active).

For `O=C(O)c1cccc(Cl)n1`, the Potency entry in experiment [1], in [2], in experiment [4] and in experiment [8] was “inactive” each time.

Regarding `NC(=O)c1nc(-c2cccc(-c3cc(F)ccc3OCC(F)(F)C(F)(F)F)c2)n[nH]1`, the Potency result in experiment [1], in experiment [7] and in [5] was “inactive” in each case. For the same compound, the figures for the Potency in experiment [2] and in experiment [6] were 61.1 µM (active) and 24.3 µM (active), respectively.

As for `COc1ccccc1OCCNCC(O)COc1cccc2[nH]c3ccccc3c12` (stereo unspecified), the Potency entry in experiment [1], in [3], in experiment [9] and in experiment [7] was “inactive” each time. In experiment [6], the Potency is 13.3 µM (active).

As to `CCCCCCCC(C)=O`, the Potency result in [1], in experiment [2], in [4], in experiment [5] and in experiment [8] was “inactive” in each case.

Turning to `CC(C(O)c1ccccc1)N(C)CCOC(c1ccccc1)c1ccccc1` (stereo unspecified), the Potency result in experiment [1], in [9], in experiment [7] and in [8] was “inactive” in each case.

`CCCCCCCCCCOCC(O)CN` (stereo unspecified): the Potency result in experiment [1], in [9], in experiment [7] and in experiment [8] was “inactive” in each case. In addition, the Potency in [10] was 29.8 µM (active); in experiment [5], 21.1 µM (active).

In the case of `CC(C)(c1cc(Br)c(OCCO)c(Br)c1)c1cc(Br)c(OCCO)c(Br)c1`, the Potency entry in experiment [1], in experiment [3] and in experiment [7] was “inactive” throughout. The Potency in experiment [4] is 42.3 µM (active); in [6], 16.8 µM (active); in experiment [8] it was 42.7 µM (active).

For the compound `COc1ccc(-n2nc(CCC(=O)N(C)O)cc2-c2ccc(Cl)cc2)cc1`, the Potency result in [1], in [3] and in experiment [5] was “inactive” in each case. The Potency in [8] was 19 µM (active).

In the case of `CN(C)c1ccc(N=NS(=O)(=O)O)cc1`, the Potency in experiment [1] is 17.8 µM (active). Further, the Potency entry in [3] is “inactive”.

As for `CCC(C)(C)c1cc(O)c(C(C)(C)CC)cc1O`, the Potency entry in experiment [1], in [3] and in [5] was “inactive” each time.

On to `O=S(=O)(O)c1cc(S(=O)(=O)O)c2ccc3c(S(=O)(=O)O)cc(S(=O)(=O)O)c4ccc1c2c43`, for which the activity change, negative = inhibition in [1] is -0.173% [at 23.6 µM]. For the same compound, the viability change, negative = cytotoxic is 3.39% [at 19 µM] in experiment [2] and 1.08% [at 19 µM] in [4]. Moreover, the activation in experiment [7] is 0.18% [at 19 µM]; in [5] it was -6.64% [at 19 µM]. For the same compound, the activity change, negative = cytotoxicity in experiment [8] is 1.23% [at 15.8 µM].

`CC(=O)OC(OC(C)=O)c1ccc([N+](=O)[O-])o1`: the Potency result in [1], in experiment [9] and in [7] was “inactive” throughout. For the same compound, the Potency was 62.2 µM (active) in experiment [10], 55.4 µM (active) in experiment [3] and 27.8 µM (active) in [5].

Turning to `Cc1cc(Nc2ccc(O)cc2)ccc1N`, the Potency in [1] is 63 µM (active); in experiment [4] it was 24.2 µM (active); in experiment [6], 15.3 µM (active); in experiment [8], 24.4 µM (active). Moreover, the Potency entry in experiment [3], in experiment [9] and in experiment [7] was “inactive” each time.

For the compound `CCC(C)C(=O)OC` (stereo unspecified), the Potency entry in experiment [1], in experiment [2], in experiment [4], in experiment [5] and in experiment [8] was “inactive” in each case.

`Clc1ccc(C(Cn2ccnc2)OCc2ccsc2Cl)c(Cl)c1` (stereo unspecified): the Potency entry in experiment [1], in experiment [3], in experiment [7] and in [8] was “inactive” each time. Further, in experiment [9], the Potency was 23.7 µM (active).

For the origin of these results see PubChem BioAssay (Tox21).
